# From ChEMBL document CHEMBL1157539, “Thousands of chemical starting points for antimalarial lead identification” (Nature, 2010)
# “And” between values parts separate entries of the source, which are not always exact repeats. Identical values can stand only once.
# Experiments:
# Type in all cases: functional
# Plasmodium falciparum [1] = assay: GSK_TCMDC: Inhibition of Plasmodium falciparum 3D7 in whole red blood cells, using parasite LDH activity as an index of growth. Test compounds present at 2uM
# Plasmodium falciparum [2] = assay: GSK_TCMDC: Inhibition of Plasmodium falciparum Dd2 in whole red blood cells, using parasite LDH activity as an index of growth. Test compounds present at 2uM
# HepG2 = assay: GSK_TCMDC: Percent inhibition of human HepG2 cell line. Test compounds present at 10uM.
SMILES,Inhibition (Plasmodium falciparum [1]),Inhibition (Plasmodium falciparum [2]),Inhibition (HepG2)
O=C(/C=C/c1ccc2ccccc2c1)NC1CCC(CN2CCC(c3c[nH]c4ccccc34)CC2)CC1 (configuration not stated),100%,88%,28%
O=C(CCc1ccc(Cl)cc1Cl)NC1CCC(CN2CCC(c3c[nH]c4ccccc34)CC2)CC1 (configuration not stated),100% and 97%,–,44% and 33%
CCCCC/C=C/C(=O)NC1CCC(CN2CCC(c3c[nH]c4ccccc34)CC2)CC1 (configuration not stated),87%,11%,19%
O=C(CCc1ccco1)NC1CCN(CC2(c3ccc(Cl)cc3)CCC2)CC1,99%,67%,0%
COCCNCc1ccc(-c2ccc(CN(C(=O)NC3CCCCC3)C3CCN(Cc4ccccc4)CC3)cc2)cc1.O=C(O)C(F)(F)F,94%,84%,29%
CCCCc1ccc2[nH]cc(C3=CCN(C)CC3)c2c1Br,94%,94%,37%
CC(Cc1ccc(OCCCCOc2ccccc2)cc1)NCCCc1nc2ccccc2[nH]1 (configuration not stated),97%,67%,99%
CC(Cc1ccc(OCCCCOc2ccccc2)cc1)NCCCN1CCOCC1 (configuration not stated),98%,78%,98%
CC(Cc1ccc([N+](=O)[O-])cc1)NCC(O)c1cccc(C(F)(F)F)c1 (configuration not stated),98%,92%,0%
CCCCCOc1ccc(CC(C)NCC(O)c2cccc(Cl)c2)cc1 (configuration not stated),100%,99%,0%
CC(Cc1ccc(OCc2ccc(CCN(C)C)cc2)cc1)NCCc1cccc(Cl)c1 (configuration not stated),100%,78%,42%
O=C(Nc1ccccc1C(F)(F)F)NC1CCC(CN2CCC(c3c[nH]c4ccccc34)CC2)CC1 (configuration not stated),96% and 86%,–,46% and 34%
CNC(=O)c1ccc2[nH]cc(C3CCN(CC4CCC(NC(=O)/C=C/c5ccccc5Cl)CC4)CC3)c2c1 (configuration not stated),100%,19%,12%
Cc1cc(N(C)C2CCN(C)CC2)nc(Nc2ccc(Br)cc2)n1,100%,92%,0%
O=C(/C=C/c1ccsc1)NC1CCC(CN2CCC(c3c[nH]c4ccccc34)CC2)CC1 (configuration not stated),82%,20%,29%
CC(=O)C1(c2ccccc2)CCN(CCC2(c3ccc(Cl)c(Cl)c3)CN(C(=O)CC(C)C)CCO2)CC1 (configuration not stated),92%,94%,7%
CCOC(=O)CCCN1C(=O)CN=C(c2ccccc2)c2cc(Cl)ccc21,97%,47%,54%
CCCc1ccc2c(c1O)CCC(N(CCC)CCC)C2.Cl (configuration not stated),90%,23%,0%
